Experimental data from PubChem BioAssay AID602429 (Sanford-Burnham Center for Chemical Genomics, 2012).
About 1,200 (0.33%) of roughly 360,000 compounds were called active. This is one part of a sample in which actives are shown more often than they occur. Cut-off read from the data, not from the text of the source: active = inhibition above about 37%; inactive = the rest.

Each compound was assayed against Small ubiquitin-related modifier 1 (Homo sapiens) (UniProt P63165) (assay: SUMO1 binding to interaction partners, disruption – biochemical, uHTS, primary screen (AID 602429)). Conditions: SUMO1 binding to a labelled peptide, TR-FRET, 1 h; at 20 µM; hits give high values.
Sequence of Small ubiquitin-related modifier 1 (Homo sapiens) (P63165 whole entry, looked up): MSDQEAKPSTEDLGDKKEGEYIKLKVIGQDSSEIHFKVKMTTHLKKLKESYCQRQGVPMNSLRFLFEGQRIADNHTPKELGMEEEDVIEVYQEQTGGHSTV

inhibition, active:
OC(COc1ccccc1)CN1CCN(c2cccc(Cl)c2)CC1 (stereo unspecified) 49.6%, O=C(CSc1nc2ccccc2c(=O)[nH]1)Nc1nc(-c2ccc(Br)cc2)cs1 94.3%, COc1ccc(C(=O)OCC(=O)Nc2ccc3[nH]c(=O)[nH]c3c2)c(OC)c1OC 45.3%, O=C(CSc1nc(C2CC2)nc2ccccc12)Nc1cccc(O)c1 45.7%, O=C(Nc1cccc(-c2nc3ccccc3[nH]2)c1)c1ccc(C(=O)Nc2cccc(-c3nc4ccccc4[nH]3)c2)cc1 56.6%, Cn1ccc(=Nc2ccc(NC(=O)c3ccc(N=c4ccn(C)c5ccc([N+](=O)[O-])cc45)cc3)cc2)cc1 78.6%, COc1ccc(Br)cc1/C=N/Nc1ccc(S(=O)(=O)Nc2ccccc2C(=O)O)cc1[N+](=O)[O-] 108%, CCOc1ccc(-c2nc(N)ncc2-c2ccccc2OC)c(O)c1 39.4%, S=c1[nH]nc(-c2cccs2)n1/N=C/c1cn(-c2ccccc2)nc1-c1ccc(Cl)cc1 41.9%, C[C@H]([C@@H](O)[C@@H](O)[C@@H](C)C(C)(C)C)[C@H]1CC[C@H]2C3CC[C@H]4C[C@H](OS(=O)(=O)O)[C@@H](OS(=O)(=O)O)C[C@]4(C)[C@H]3CC[C@]12C (stereo partly specified) 57.1%, COc1cc(OC)c(OC)cc1/C=N/Nc1ncnc2c1[nH]c1ccc(C)cc12 60.7%, COc1ccc2[nH]c(=O)c(-c3noc(-c4ccc(F)cc4)n3)cc2c1 64%, COc1ccc(C(=O)Nc2cc(C)c(NC(=O)c3ccccc3OC)cn2)cc1 40%, O=C(Nc1nnc(CCc2ccccc2)s1)C1CCCO1 (stereo unspecified) 42.9%, COc1nc(N(C)C)nc(N2CC(=O)N(CCNS(=O)(=O)c3ccc(C)cc3)C2=N)n1 44%, C=CCn1c(=S)[nH]c2scc(-c3ccco3)c2c1=O 80.7%, C=CC1=C(C(=O)O)N2C(=O)[C@@H](NC(=O)/C(=N\OCC(=O)O)c3csc(N)n3)[C@H]2SC1 56.1%, COc1ccc(Cl)cc1NC(=O)CCS(=O)(=O)c1ccc(Br)cc1 71%

inhibition, inactive:
CCC(=O)c1ccc(OCC(O)CN2CCN(c3cccc(C(F)(F)F)c3)CC2)cc1 (stereo unspecified) -0.535%, COc1ccc2c(CC(=O)Nc3nnc(C4CC4)s3)coc2c1 -1.1%, CCN(CC(=O)N1CCCC1)S(=O)(=O)c1ccc(F)cc1 0.769%, COc1ccc(OCCCC(=O)Nc2nnc(C3CCCO3)s2)cc1 (stereo unspecified) 0.167%, CCOc1ccc2[nH]c(=S)sc2c1 6.23%, O=C1NC[C@H](CCCCN2CCN(CCc3ccccc3)C(=O)C2=O)N(CC2CCCCC2)C1=O 0.562%, Clc1ccc(-n2nnnc2-c2cnc(-c3ccccn3)nc2-c2cccs2)cc1 -11.8%, O=C1c2ccccc2C(=O)C1C(=O)C1CC1 -16.1%, O=C(CCNC(=O)c1ccc(Br)cc1)Nc1cccc(S(=O)(=O)N2CCCCC2)c1 0.625%, COc1ccc(NC(=O)CN(C)C(=O)c2cc(C)oc2C)cc1 -3.07%, CC1(C)OC(=O)N2CCc3ccccc3C21C (stereo unspecified) 3.74%, CCOc1cc(-c2conc2N)cc(OCC)c1OCC 1.02%, O=C(COc1ccc([N+](=O)[O-])cc1Cl)Nc1ccc2[nH]c(=O)[nH]c2c1 -14.3%, Cc1cc(C)cc(OCC(=O)Nc2cc(NC(=O)COc3cc(C)cc(C)c3)cc(C(=O)O)c2)c1 13.4%, CCCCCc1nnc(NC(=O)c2ccc(=O)n(C)n2)s1 -5.45%, CC1(C)CC(=O)C(C=NCc2cccnc2)=C(O)C1 -0.212%, CCOC(=O)C1=C(COC(=O)[C@H](C)NS(=O)(=O)c2ccccc2F)NC(=O)NC1C (stereo partly specified) 2.53%, COc1ccc(NC(=S)N2CCC(NC(=O)c3cccc(F)c3)CC2)cc1 4.71%, CN1C(=O)c2ccccc2C(C(=O)NCCCN2CCCC2)C1c1c[nH]c2ccccc12 (stereo unspecified) 3%, CCCCn1c(N)c(N(CCOC)C(=O)c2cccc(S(=O)(=O)N3CCCCC3)c2)c(=O)[nH]c1=O 1.21%, OCCC1CN(Cc2cnc(-c3ccccc3)s2)CCN1CCc1ccccc1 (stereo unspecified) -2.45%, CCCCN(C)CCNC(=O)C1CCCN(S(=O)(=O)c2cccc3nsnc23)C1 (stereo unspecified) -32.8%, COc1ccccc1CNS(=O)(=O)c1cc(C(=O)NCc2ccccn2)c(Cl)cc1Cl -1.08%, Cc1c(Cl)cccc1NC(=O)CCC(=O)N/N=C/c1ccco1 -6.83%, COc1ccc(S(=O)(=O)N2CCOCC2)c(C)c1C 0.744%, CCN1CCCC1CNC(=O)Cn1cnc2ccc(S(=O)(=O)N3CCC(C)CC3)cc2c1=O (stereo unspecified) -2.59%, O=C(Cn1cnc2c(nnn2Cc2ccc(F)cc2)c1=O)NCc1ccc2c(c1)OCO2 1.22%, CC1(C)CC(=O)C=C(c2ccc(COC(=O)c3cc(F)cc(F)c3)cc2)C1=O -22.7%, O=C(O)CC(CC(=O)N1CCOCC1)c1ccccc1 (stereo unspecified) 4.09%, CCCS(=O)(=O)N1CCC(C(=O)NCCCN(C)Cc2ccccc2)CC1 3.93%, O=C(CN1CCCCCC1)Nc1c(Cl)cc(Cl)cc1Cl -1.26%, CN(CC(=O)NC1CCN(Cc2ccccc2)CC1)S(=O)(=O)c1ccc(Cl)s1 0.847%, CCN1C(=NCCc2cccnc2)N[C@@H](c2ccccc2)[C@H](C(=O)OC)[C@H]1C -3.87%, Cc1cc2cc3n(c2nn1)N=C(Cl)CC3 -9.97%, CCCc1nn(C)c2c(=O)[nH]c(-c3cc(S(N)(=O)=O)ccc3OCC)nc12 3.1%, COc1ccc(Cl)cc1NC(=O)COC(=O)c1ccc(Br)o1 3.41%, Cc1cccc(-[n+]2c(-c3cccc(Br)c3)[nH]c3nc4ccccc4nc32)c1 1.4%, CCOc1ccc(C(=O)NCC(=O)N2CCN(c3ccc(C(F)(F)F)cn3)CC2)cc1 -1.81%, O=C(NCC1CCCO1)C1CCN(C2CCN(C(=O)C3CCCCC3)CC2)CC1 (stereo unspecified) 2.09%, O=C(CCN1C(=O)c2ccncc2C1=O)Nc1ccc2c(c1)OCCO2 -14.5%, CCC1(C)COC(c2ccc(OC)c(OC)c2)OC1 (stereo unspecified) 0.985%, NC(=S)NN=C1CCCC(C(F)(F)F)C1 (stereo unspecified) -4.43%, ONC(=Nc1ccccc1)c1ccccc1Cl 0.653%, COc1ccc(C)cc1NC(=O)NCCCCc1ccccc1 3.9%, COc1cccc(NC(=O)C(Sc2nc3ccccc3c(=O)n2CC(C)C)c2ccccc2)c1 (stereo unspecified) 1.55%, COc1ccc(C)cc1N(CC(=O)NC(C)c1ccccc1)S(C)(=O)=O (stereo unspecified) -0.711%, Cc1nc(-c2ccccc2)sc1-c1nnc(C2CC2)o1 -25.8%, COc1ccc(-c2nnc(SC(C)C(=O)NC3CC3)o2)cc1 (stereo unspecified) 1.98%, Cc1noc(C)c1S(=O)(=O)Nc1ccc(C(=O)O)cc1 2.25%, CC(C)C(C(=O)NCc1ccco1)N(CC1CCCO1)C(=O)CNS(=O)(=O)c1ccc(F)cc1 (stereo unspecified) 4.85%, CC(=O)c1c(C)[nH]c(C(=O)COC(=O)c2cccc(S(=O)(=O)N(C)c3ccccc3)c2)c1C 0.686%, C=CCCC(=O)Nc1nc(C)c(-c2csc(Nc3ccc(Cl)cc3)n2)s1 1.48%, COC(=O)c1cccc(NC(=O)CN2CCC(NC(=O)c3cc(OC)c(OC)c(OC)c3)CC2)c1 4.74%, COc1cc(C(=O)OCC(=O)NC23CC4CC(CC(C4)C2)C3)cc(OC)c1OC 5.78%, CCOc1ccc(NC(=O)c2ccc(NC(=O)C3CCCO3)cc2)cc1 (stereo unspecified) 1.59%, CCCCc1nc(SCC(=O)Nc2nnc(C(C)C)s2)n[nH]1 4.69%, O=C(NC1CCCCC1)c1ccc(CNc2c(N3CCOCC3)c(=O)c2=O)cc1 -0.641%, COc1ccccc1CNC(=O)Cn1cc2c(n1)CCCC2 -1.54%, CCCNC(=O)c1cc(C2CCCN(C(=O)c3ccc4c(c3)CCO4)C2)on1 (stereo unspecified) -2.48%, CCN(c1ccccc1)S(=O)(=O)c1cccc(C(=O)NCc2ccccc2CN2CCOCC2)c1 -2.56%, COc1cccc(-c2cc3nc4c(c(N5CCC6(CC5)OCCO6)n3n2)CCCC4)c1 1.23%, CCC(C(=O)N1CCOCC1)n1c(C(=O)OC)cc2occc21 (stereo unspecified) 0.0718%, O=C(NCc1ccco1)C(=O)c1cn(CC(=O)N2CCCCCC2)c2ccccc12 -6.74%, CSc1cc(C)n(-c2ccccc2C)c(=S)c1C(C)=O -3.72%, O=C(CCS(=O)(=O)c1ccc(Br)cc1)NCCc1ccc(Cl)cc1 15.1%, CCc1cc2cc(OC)ccc2nc1SCC(=O)Nc1cc(OC)c(OC)cc1C(=O)O 4.88%, O=C(CCC1CCCN(C(=O)c2ccc(F)c(F)c2)C1)N1CCN(c2ccccn2)CC1 (stereo unspecified) 2.38%, C=C(Br)CN1CCN(CC(=C)Br)CC1 1.02%
